# Assay results as given in paper PMC4552634, “A New Set of Chemical Starting Points with Plasmodium falciparum Transmission-Blocking Potential for Antimalarial Drug Discovery” (PLoS ONE, 2015).
# Among all 13,000 compounds or so, about 3,200 (25%) showed an effect of 50% or more. This is one part of the list.
# Tested on: P. falciparum stage V gametocytes
# Set-up: BacTiter-Glo ATP luminescence viability of purified stage V gametocytes in 384-well plates, per cent inhibition versus DMSO
# Settings: 48 h, 5 µM; inhibitor
row,Compound,% Inhibition [%]
1,Cc1[nH]c2c(c(=O)c1Cl)-c1ccc(Oc3cccc(C(F)(F)F)c3)cc1C2=O [TCMDC-136022],56.81
2,OC(CNCc1ccccc1)c1cc(OCc2ccccc2)cc(OCc2ccccc2)c1 (stereo not drawn) [TCMDC-132079],44.54
3,c1cn(-c2ccc(CNc3nccc(Nc4ccc(OCCN5CCOCC5)cc4)n3)cc2)cn1 [TCMDC-134665],13.33
4,Nc1cccc(CNCc2ccc(-c3cccc(-c4nc5ccc(F)cc5[nH]4)c3)cc2)c1 [TCMDC-132937],-46.54
5,COc1cccc(C=CC(=O)N(CCN)Cc2ccccc2)c1 [TCMDC-137725],-7.766
6,COc1cc(Nc2ccc3cc(S(=O)(=O)N4CCCCC4C)ccc3n2)cc(OC)c1OC (stereo not drawn) [TCMDC-125163],-47.67
7,Cc1ccc(C)c(Cn2ccc3nc(Cl)nc(Cl)c32)c1 [TCMDC-137818],13.19
8,CCN(CC)CCCC(C)Nc1ccnc2cc(Cl)ccc12 (stereo not drawn) [TCMDC-123988],8.457
9,O=C(/C=C/c1ccc(C(F)(F)F)cc1)NCCCCCN1CCCN(C(=O)Nc2ccc(Cl)cc2)CC1 [TCMDC-136106],-46.09
10,N#Cc1ccc(-c2ccc(C(=O)Nc3ccc4c(c3)CCN(C3CCC3)CC4)nc2)cn1 [TCMDC-136030],49.39
11,CS(=O)(=O)N1CC2(CCN(CCC(NC(=O)/C=C/c3ccccc3)c3ccc(Cl)c(Cl)c3)CC2)c2ccccc21 (stereo not drawn) [TCMDC-141763],8.889
12,CS(=O)(=O)CCNCc1cccc(-c2cc3c(Nc4ccc(OCc5ccccc5)cc4)ncnc3cn2)c1 [TCMDC-138240],8.889
13,O=C(/C=C/c1ccc(Cl)c(Cl)c1)NCCCCN1CCCN(C(=O)Nc2cc(Cl)cc(Cl)c2)CC1 [TCMDC-135929],-18.98
14,O=c1cc(NCCCNCc2cc3ccccc3s2)[nH]c2ccccc12 [TCMDC-140234],-96.03
15,O=C(/C=C/c1ccc(Cl)c(Cl)c1)N1CCC(CN2CCC(Cc3c[nH]c4ccccc34)CC2)CC1 [TCMDC-140143],-20.89
16,Cc1noc(-c2cccs2)c1C(=O)NCCc1cccc(Cl)c1 [TCMDC-124801],0.8455
17,COc1ccc2nccc([C@@H](O)CN3CCC(NC(=O)c4cc5c(F)cc(F)cc5[nH]4)CC3)c2c1 [TCMDC-140781],-8.295
18,O=C(NCC1CCN(Cc2ccc3c(c2)OCCO3)C1)c1cc(-c2cccc(C(F)(F)F)c2)cs1.O=C(O)C(F)(F)F (stereo not drawn) [TCMDC-134458],1.256
19,Cc1ccc(C(=O)Nc2ccc(-c3nc4ccccc4[nH]3)cc2)cc1S(=O)(=O)N1CCOCC1 [TCMDC-124532],-13.26
20,CC(C)n1nc(C(=O)N2CCN(c3ccccc3)CC2)c2ccccc2c1=O [TCMDC-124333],78.8
21,COc1ccc(OC)c2c1CCN(C)C2Cc1cccc2ccccc12 (stereo not drawn) [TCMDC-137509],12.85
22,CCCCN(CCCC)CCCN(CCCN(CCCC)CCCC)c1cc(C)nc(Nc2ccc3cc(Br)ccc3c2)n1 [TCMDC-138005],117
23,CCN1CCN(c2cc(C)c3cc(NC(=O)c4cc(OC)cc(OC)c4)ccc3n2)CC1 [TCMDC-125575],-6.076
24,CCN1CCC(N(Cc2ccc(-c3ccc(C(F)(F)F)cc3)cc2)C(=O)CCCCn2c(CCc3cccc(F)c3F)nc(=O)c3ccccc32)CC1 [TCMDC-141321],85.03

row,Compound,% Inhibition [%]
1,O=C(Nc1cc(C(F)(F)F)cc(C(F)(F)F)c1)N1CCC(CCN2CCC(c3c[nH]c4ccccc34)CC2)CC1 [TCMDC-140189],108.5
2,CCN(CC)CCN(Cc1ccc(-c2ccc(C(F)(F)F)cc2)cc1)C(=O)Cn1c(SCc2ccc(F)cc2)nc(=O)c2ccccc21 [TCMDC-140983],87.16
3,COc1cc2c(cc1S(=O)(=O)c1ccc(NC(=O)c3cccc(C(F)(F)F)c3)cc1)CCN(C)CC2 [TCMDC-133791],-4.764
4,CCC(=O)NC(c1ccco1)c1cc(Cl)c2cccnc2c1O (stereo not drawn) [TCMDC-123650],-55.25
5,CCCC(C)n1ccc2c3c(N)nc(N)nc3ccc21 (stereo not drawn) [TCMDC-137964],-7.389
6,COc1cccc(-c2ccc3c(-c4ccc(F)cc4)cnc(N)c3c2)c1 [TCMDC-134514],40.73
7,Cc1ccc2nc(C)cc(N/N=C/c3cccc([N+](=O)[O-])c3)c2c1 [TCMDC-142069],66.26
8,CCNc1cc(C(=O)N[C@@H](Cc2ccccc2)[C@H](O)CNC(C)(C)Cc2ccccc2)cc(N2CCCC2=O)c1 [TCMDC-134567],5.299
9,Cc1cc(C(=O)OCC(=O)Nc2c(C)n(C)n(-c3ccccc3)c2=O)c(C)n1-c1ccc(F)cc1 [TCMDC-123794],-8.44
10,COc1ccc(N2C(N)=NC(N)=NC2(C)C)cc1OC [TCMDC-124282],18.93
11,NC1=NC2(CCCCC2)N(Cc2ccc(Cl)c(Cl)c2)C(N)=N1 [TCMDC-136304],-26.78
12,CCN(CC)CCN(Cc1ccc(-c2ccc(Cl)s2)cc1)C(=O)Cn1c(CCc2cccc(F)c2F)nc(=O)c2ccccc21 [TCMDC-141229],28.5
13,O=C(N/N=C/c1nc2ccccc2[nH]1)c1cccc([N+](=O)[O-])c1 [TCMDC-125792],11.6
14,COc1ccc(-c2nonc2NC(=O)c2ccc(OC(C)C)cc2)cc1OC [TCMDC-125130],61.65
15,COc1ccc(Nc2ncc3c(-c4cccc(NC(=O)Cc5cccc(O)c5)c4)c[nH]c3n2)cc1OC [TCMDC-135247],-20.67
16,O=C(/C=C/c1ccc(Cl)c(Cl)c1)N1CCN(C(=O)Nc2ccc(F)c(Cl)c2)CC1 [TCMDC-135942],-48.62
17,N#CN1CC[C@@H](OC(=O)N[C@@H]2C[C@H]2c2ccccc2)C1 [TCMDC-133724],29.13
18,CCCCCCN1CCC(CNCc2cccc([N+](=O)[O-])c2)CC1 [TCMDC-141211],17.53
19,Cc1ccc(S(=O)(=O)N(CCCNCc2cccc(O)c2)c2ccccc2)cc1 [TCMDC-138022],66.9
20,Cc1cc(NCCC(=O)NCCOc2ccccc2)nc(Nc2ccccc2)n1 [TCMDC-134732],39.63
21,Oc1ccc(CCCNc2nc(NCc3ccccc3-c3ccccc3)nc(NC3CCNCC3)n2)cc1 [TCMDC-133389],58.76
22,COc1ccc2nccc([C@@H](O)CN3CCC(NCc4ccc5cccc(O)c5n4)CC3)c2n1 [TCMDC-140748],43.79
23,CC(C)Cn1cc(C2CCN(CCN3CCC(CNC(=O)c4ccc(NC(=O)c5cc(Cl)cc(Cl)c5)cc4)CC3)CC2)c2ccccc21 [TCMDC-138868],108.5
24,COc1ccccc1NC(=O)Nc1cccc(-c2ccc(-c3nc4cccc(C)c4[nH]3)s2)c1 [TCMDC-133200],0.164
